Among all 360,000 compounds or so, about 1,100 (0.31%) were called active. Only a selection was taken, and actives are over-represented in it overall. Unmarked numbers belong to inactive results. No stated cut-off is given here; in the data, active means activity change above about 30% (passing the limit was not always enough); inactive means the rest.

For this assay, the target named is Hepatocyte nuclear factor 4-alpha (Homo sapiens) (UniProt P41235). As to the kind of experiment: HNF4-alpha DNA association modulation – biochemical, fluorescence polarization, FITC-DNA, primary screen (AID 1224865). Conditions: HNF4a-FITC DNA binding, 1 h, at 10 µM, active compounds read high. (In general: Polarisation of emitted light reports the rotation of a fluorescent probe.)
Hepatocyte nuclear factor 4-alpha (Homo sapiens), sequence (P41235 whole entry, looked up): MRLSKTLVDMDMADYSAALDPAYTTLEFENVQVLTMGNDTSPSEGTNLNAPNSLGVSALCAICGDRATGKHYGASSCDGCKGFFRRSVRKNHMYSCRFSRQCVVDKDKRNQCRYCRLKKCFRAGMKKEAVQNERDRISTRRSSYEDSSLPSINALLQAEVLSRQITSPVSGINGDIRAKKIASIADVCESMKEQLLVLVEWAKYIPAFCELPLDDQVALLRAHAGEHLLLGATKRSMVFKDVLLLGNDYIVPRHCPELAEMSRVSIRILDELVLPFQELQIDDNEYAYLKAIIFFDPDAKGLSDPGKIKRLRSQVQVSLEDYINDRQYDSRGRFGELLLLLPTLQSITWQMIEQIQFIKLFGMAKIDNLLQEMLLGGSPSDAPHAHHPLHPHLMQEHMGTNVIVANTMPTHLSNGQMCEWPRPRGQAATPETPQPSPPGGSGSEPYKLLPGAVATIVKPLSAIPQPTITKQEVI
As for `Cc1c(C=O)n(C)n(-c2ccccc2)c1=O`, the activity change was 1.77%.
The figure for `COC(=O)CSc1ccc2nnc(CCNS(=O)(=O)c3ccc(C)cc3)n2n1` is -1.91%; for `Cc1ccccc1OCCC(=O)Nc1c(C)n(C)n(-c2ccccc2)c1=O` it is -0.09%; for `CCOC(=O)/C(C#N)=C/c1ccc(N2CCCCC2)cc1` it is 42.2% (active).
The same measure for `Cc1ccc(C(=O)OCC(=O)NC2CCCCCCC2)cc1C`: -0.78%; for `O=[N+]([O-])c1ccc(COc2ccccc2CN2CCOCC2)cc1`: 4.14%; for `C#CCOCCOCCOCCNc1nc(N2CCN(C(=O)C([C@@H](C)O)n3cc([C@@H](N)CCCCN)nn3)CC2)nc(N2CCN(C(=O)[C@H](CCCCN)n3cc(CN)nn3)CC2)n1` (stereo not given in full): 59.9% (active).
The figure for `CCN(CC(=O)NCc1cccs1)C(=O)/C=C/c1ccc(C)cc1` is 0.98%; for `NC(=O)Cn1nc([N+](=O)[O-])nc1Oc1ccc(Br)cc1` it is 3.81%; for `CC(=O)Nc1ccc(S(=O)(=O)N2CCC(C(=O)NC3CC3)CC2)cc1` it is -2.11%.
Regarding `Cc1ccccc1OCCOc1ccc([N+](=O)[O-])cc1/C=N/n1cnnc1`, the activity change was 0.85%.
The figure for `Cc1oc2nc(SCC(=O)Nc3ccc(S(N)(=O)=O)cc3)nc(NC(=O)c3ccccc3)c2c1C` is -0.08%.
The figure for `NC(CSC(c1ccccc1)(c1ccccc1)c1ccc(-c2ccccc2)cc1)C(=O)O` (stereo not given) is -4.58%.
The same measure for `O=C(NC1CCCCC1)C(c1cc2ccccc2o1)n1c(=O)c(-c2ccco2)nc2ccccc21` (stereo not given): 45.8% (active); for `CCCNC(=O)c1cc(C2CCCCN2S(=O)(=O)c2cn(C)cn2)on1` (stereo not given): -2.31%.
Turning to `COC(=O)[C@]1(C)N[C@H](c2ccc(-c3ccc(Cl)c(Cl)c3)cc2)[C@@H]2C(=O)N(C)C(=O)[C@@H]21`, the activity change is -0.96%.
The same measure for `O=C(CC1SC(=Nc2ccccc2F)N(CCN2CCOCC2)C1=O)Nc1ccc(F)cc1F` (stereo not given): 2.99%; for `COc1ccc(CCNC(=O)CN(C)S(=O)(=O)c2ccc3nc(C)sc3c2)cc1OC`: 3.34%; for `COc1cc(=O)[nH]c(=O)n1C(=O)Cc1ccccc1`: 2.22%.
The figure for `O=C(NCc1ccncc1)c1cccc(NS(=O)(=O)c2ccc(F)c(F)c2)c1` is -3.8%.

These data come from PubChem BioAssay AID1224865 (Sanford-Burnham Center for Chemical Genomics, 2016).
